FUS yeast rescue – suppressors of FUS proteinopathy in yeast | 390,000 tested, 0.24% active | Potency, µM (titrated, usually from 76.6 µM), actives largely listed as activators | AID 1347120 | S. cerevisiae FUS-expressing, growth rescue, OD600, 24 h;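 further: plate controls were DMSO vehicle for no effect and reference control for full effect; nearly all actives have a fitted effect of over 55% in size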
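Yeast expressing FUS under galactose induction, OD 0.005 in 2% galactose medium; compounds in a dilution series, 24 h at 30C. Growth rescue by absorbance at 600 nm; CP55940 positive control, DMSO negative.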
TDP43 rescue – rescues yeast growth from TDP-43 toxicity. TDP-43 expressing yeast growth rescue, BacTiter-Glo, 24 h. Potency, µM (titrated, usually from 46.1 µM), for inactives: top-dose growth rescue (activation), hits mostly activators. 410,000 tested, 1.8% active; further: % of control where 0% means no effect; nearly all actives have a fitted effect of over 50% in size
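Cell-based yeast growth screen: TDP-43 expression induced in galactose, inoculum OD600=0.02 after raffinose pregrowth to mid-log. Read-out BacTiter-Glo luminescence at 24 hr, 30 deg C; inhibition of toxicity seen as signal increase.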
aSyn yeast inh – inhibitors of alpha-synuclein toxicity in yeast | Yeast expressing alpha-synuclein, growth rescue, BacTiter-Glo, 24 h | Potency, µM (highest dose often 46.1 µM), for inactives: top-dose growth rescue (activation), usual class: activators | 370,000 tested, 0.14% active; further: % of control where 0% means no effect; nearly all actives have a fitted effect of over 65% in size
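Rescue of yeast growth: cells expressing toxic alpha-synuclein, induced in galactose at OD600 0.02, incubated with compound 24 h at 30 C. ATP luminescence quantified growth; inhibitors of toxicity appear as activators.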
Abeta yeast res – restores growth of yeast expressing A-beta42 peptide; Potency, µM (highest dose often 46.1 µM), hits mostly activators; 410,000 tested, 0.063% active; yeast expressing A-beta42, growth rescue, OD600, 48 h; response scale: 0% DMSO, 100% iron-clioquinol control; further: nearly all actives have a fitted effect of over 55% in size
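Growth rescue measured by 600 nm absorbance after 48 h yeast culture at 30 C with compound. Values normalized between DMSO and an equimolar ferric chloride plus clioquinol control.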
* = called active by the depositor; i = inactive; ? = inconclusive; . = no result shown; [ ] = dose if it differs, or a comment. In the library only some 2.1% were active in any assay of this set; here they are far more common. The call rests on the fitted dose curve; in most records, active means well fitted curve in the direction sought with a large enough effect; inconclusive means small, poorly fitted or top-dose-only effect, or another doubt; inactive means no such curve, though single readings can be large; an effect the other way counts as inactive or inconclusive. Potency means the concentration at half of the fitted maximal effect.

SMILES	FUS yeast rescue	TDP43 rescue	aSyn yeast inh	Abeta yeast res
O=S1(=O)C=C(Sc2nc3cc(Cl)ccc3o2)c2ccccc21	i	13µM*	-8%	i
C=CCn1c(SCc2ccc(C#N)cc2)nnc1-c1ccco1	i	.	.	.
Cn1c(Cc2cccs2)nnc1SCC(=O)Nc1ccc2c(c1)OCCO2	i	.	.	.
COc1ccccc1CNc1nc(Oc2cccc(F)c2)c2sccc2n1	?	35µM*	8%	i
CC(=O)c1c(C)oc2ccc(N(C(=O)c3ccncc3)S(=O)(=O)c3ccc(F)cc3C)cc12	?	20µM*	.	i
CCOC(=O)CSc1nnc(CNc2ccc(Cl)cc2)n1Cc1ccccc1	i	14µM*	?	i
O=C(Nc1ccccc1C(F)(F)F)c1ccc(F)c(S(=O)(=O)N2CCc3ccccc3C2)c1	i	?	.	?
COc1ccc(-c2c(NC(=O)c3ccco3)oc3c(C)cccc3c2=O)cc1	i	14µM*	0%	i
Cc1nc(-c2ccccn2)nc(SCC(=O)c2ccccc2)c1Cl	i	18µM*	7%	i
O=C(Nc1ccc2c(c1)OCO2)OC1CC2CC1[C@H]1CCCCN1[C@H]2Cc1ccccc1 (stereo not given in full)	i	.	.	.
CC1CC(C)CN(C(=O)C(NS(=O)(=O)c2ccc(Br)s2)c2ccccc2)C1 (stereo not given)	i	14µM*	-2%	i
O=C(CC(Cl)(Cl)Cl)N1CCN(/[N+]([O-])=N/Oc2ccc([N+](=O)[O-])cc2[N+](=O)[O-])CC1	.	.	-67%	.
COc1ccc(Cl)cc1NC(=O)CN(C)C(=O)CSc1ccc2c(c1)OCCO2	i	20µM*	23%	i
Cc1cccc(N2CCN(C(=O)C3CCN(S(=O)(=O)c4cccc5cccnc45)CC3)CC2C)c1 (stereo not given)	22µM*	11%	7%	i
Cc1cccc(NC(=O)c2cc([N+](=O)[O-])ccc2Cl)c1O	i	22µM*	-3%	i
NC(=O)CNC(=O)C1CCCc2c1[nH]c1ccc(Cl)cc21 (stereo not given)	i	-4%	0%	i
Cc1cccc(NC(=O)[C@@H]2CC(=O)O[C@@H]2c2ccccc2)c1C	i	.	.	.
CCc1nc2ccc(C(=O)Nc3cc(-c4ccccc4)ccc3OC)cn2c1N(CC)CCN(C)C	i	9%	-4%	i
O=[N+]([O-])c1ccc(-c2c(-c3ccccc3)ncc3cc(F)ccc23)cc1	?	0%	-23%	i
COc1ccc(Cl)cc1NC(=O)N1CCN(c2ccccc2OC)CC1	?	11µM*	13%	i
Cn1c(SCc2ccc(Cl)cc2)nnc1-c1ccc(NC(=O)CCc2ccccc2)cc1	.	.	-9%	.
Cc1ccccc1OCC(=O)NNC(=O)C1CCN(c2ncnc3sc(C)c(C)c23)CC1	i	4%	2%	i
COCCNc1nc(Oc2cccc(F)c2)c2sccc2n1	i	?	-3%	i
O=C(N/N=C\c1ccccn1)C1COc2cc3ccccc3cc2O1 (stereo not given)	i	9%	20µM*	?
CSc1ccc(-c2cnc(N3CCC(C(N)=O)CC3)s2)cc1	i	.	.	.
SMILES	FUS yeast rescue	TDP43 rescue	aSyn yeast inh	Abeta yeast res
O=C(COc1ccc(F)cc1)Nc1nc(-c2ccccn2)cs1	i	-54%	-20%	i
CC(C)[C@H](NC(=O)OC(C)(C)C)c1nnc(S(=O)(=O)Cc2c(F)cccc2Cl)o1	i	11µM*	-22%	i
O=C(CCS(=O)(=O)c1ccccc1)Nc1ccc(F)cc1F	i	.	.	.
CCCCc1ccc(NC(=O)CC(C)C)cc1	i	11µM*	0%	i
O=C(c1ccc(F)cc1F)N1CCN(S(=O)(=O)c2ccc3c(c2)OCCO3)CC1	.	13µM*	8%	i
Cc1nc2ccccc2c(=O)n1NC(=O)c1ccc(C(C)(C)C)cc1	i	15%	-9%	i
O=C(O)c1ccc(OS(=O)(=O)c2ccc(Cl)s2)cc1	i	14µM*	5%	i
CCN(CC)c1ccc2c(C)cc(=O)oc2c1	i	12%	7%	i
C=CC[C@@H]1NN2C(=O)[C@@H](CCCC)[C@@H]3c4ccccc4C=NN3[C@@H]2c2ccccc21	i	.	.	.
Cn1nccc1-c1coc2c(C(=O)NCC3CCOCC3)cccc12	i	13%	-10%	i
O=C(/C=C/c1ccc2c(c1)OCCO2)c1ccccc1	i	16µM*	-3%	i
COC(=O)c1ccc(OC(=O)c2cccnc2)cc1	i	-18%	10%	i
CC(C)c1ccc(Nc2nc(N3CCOCC3)nc(N3CCOCC3)n2)cc1	i	?	16%	i
CCc1ccccc1NC(=O)c1sc2nc(C)cc(C)c2c1N	i	18µM*	0%	i
C=C(C)Cn1c(SCC(=O)N/N=C(\C)c2ccc([N+](=O)[O-])cc2)nnc1-c1ccc(Br)cc1	i	.	.	.
Cc1cccc(C)c1OCC(=O)N[C@@H](Cc1ccccc1)[C@@H](O)C[C@H](Cc1ccccc1)NC(=O)[C@H](C(C)C)N1CCCNC1=O	32µM*	.	2%	.
CCn1c(=O)n(CC(=O)N2CCN(C(C)=O)CC2)c(=O)c2ccccc21	i	.	.	.
Cc1ccc(NS(=O)(=O)c2ccc(-c3cnc(C4CC4)o3)cc2)c(C)c1	?	28µM*	?	.
CCOc1ccc(CNC(=O)C2CCCN(S(=O)(=O)c3ccc4c(c3)CCCC(=O)N4)C2)cc1 (stereo not given)	i	3%	-4%	i
CCN(C(=O)c1cnc(N2CCOCC2)c2ccccc12)c1cc(C)ccc1C	i	0%	.	i
O=C(/C=C/c1cccc([N+](=O)[O-])c1)NCc1ccccc1	i	-7%	-6%	i
Cc1ccc(-c2cc(C(=O)N3CCN(c4ccccc4O)CC3)c3ccccc3n2)cc1	i	21%	-5%	i
COc1ccc(S[C@]2(C(=O)N3CCN(C(C)=O)CC3)CC(=O)N(C(=O)C3CC3)[C@@H]2c2ccc(OC)cc2)cc1	i	.	.	.
CCN(CC)C(=S)SCC(=O)Nc1cccc(C(F)(F)F)c1	i	13µM*	11%	i
COc1cc(OC)c2c(=O)cc(-c3ccccc3)oc2c1	i	35µM*	-8%	i
Clc1ccc(-c2nnc3n2N=C(c2ccc(-c4ccccc4)cc2)CS3)cc1	i	.	.	.
Nc1n[nH]c(N)c1N=Nc1ccc(Cl)cc1	.	7%	-2%	i
O=C(/C=C/c1ccc(O)c(O)c1)OCCc1ccccc1	i	16µM*	5.2µM*	i
O=C1CSc2ccc(C(=O)N3CCCC(C(=O)N4CCCN(Cc5ccccc5)CC4)C3)cc2N1 (stereo not given)	i	.	.	.
Cc1ccc(C(=O)OCc2nnc(-c3ccccc3)o2)o1	i	18µM*	21%	i

Compound activity: PubChem BioAssay, National Center for Advancing Translational Sciences (NCATS)
